Inconclusive results are not listed. Entries that show only a call come without a potency. Activity calls are given as the source filed them. Calls come from the whole dose curve; as a rule, active = well fitted inhibition curve with a large enough effect; inconclusive = small, poorly fitted or top-dose-only effect; inactive = flat fitted curve, though single readings scatter.
These molecules were tested on CP305 (assay: qHTS profiling for inhibitors of Plasmodium falciparum proliferation (AID 504749; note: nearly all actives have a fitted effect of over 60% in size)). Conditions: P. falciparum in erythrocytes, SYBR Green DNA, 72 h; series mostly up to 28.7 µM.
Summary of the method: (§1)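 P. falciparum-infected erythrocytes (0.3% parasitemia, 2.5% hematocrit) incubated with compound 72 h at 37 C, 5% CO2. Parasite DNA detected by SYBR Green after lysis, overnight at room temperature; normalised to 0.29 uM artemisinin and DMSO.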
Potency is the fitted concentration of half-maximal effect.

Row | Compound | Potency
1 | C[C@H](N)Cc1ccccc1 | inactive
2 | C[C@]12C=CC(=O)C=C1CC[C@@H]1C2CC[C@]2(C)OC(=O)CCC12 (stereo partly specified) | inactive
3 | OCC(O)[C@H]1O[C@@H]2O[C@H](C(Cl)(Cl)Cl)O[C@@H]2[C@H]1O (stereo partly specified) | inactive
4 | CC1(C)[C@@H](C=C(Cl)Cl)[C@@H]1C(=O)OCc1c(F)c(F)cc(F)c1F | inactive
5 | CC1(C)S[C@@H]2[C@H](N)C(=O)N2C1C(=O)O (stereo partly specified) | inactive
6 | C=C1Nc2ccccc2C(=O)N1c1ccccc1C | inactive
7 | CC1OC(O[C@H]2C[C@@H](O)[C@]3(CO)[C@@H]4C(CC[C@]3(O)C2)[C@@]2(O)CC[C@H](C3=CC(=O)OC3)[C@@]2(C)C[C@H]4O)C(O)C(O)C1O (stereo partly specified) | inactive
8 | O=[N+]([O-])OC1CO[C@H]2C(O[N+](=O)[O-])COC12 (stereo partly specified) | inactive
9 | CCOC(=O)/C=C(C)/C=C/CC(C)CCCC(C)C (stereo unspecified) | inactive
10 | [S]=[Sb][S][Sb]=[S] | inactive
11 | CN1C2CCC1C(C(=O)O)C(OC(=O)c1ccccc1)C2 (stereo unspecified) | inactive
12 | C[C@@H]1CC[C@H]2[C@@H](C)C(=O)O[C@@H]3OC4(C)CC[C@@H]1C32OO4 (stereo partly specified) | 13.5 nM (active)
13 | Cc1ccc2c(c1)[C@@H]1CN(C)CC[C@H]1N2 | inactive
14 | Nc1nc(O)c(-c2ccccc2)o1 | inactive
15 | C=CC[N+]1(C)CCC23c4c5ccc(O)c4O[C@H]2C(=O)CC[C@@]3(O)C1C5 (stereo partly specified) | inactive
16 | OC[C@@H](O)[C@H]1O[C@@H]2OC(C(Cl)(Cl)Cl)O[C@H]2[C@H]1O (stereo partly specified) | inactive
17 | CCCCCCC(=O)O[C@H]1CC[C@H]2[C@@H]3CCC4CC(=O)C=C(C)[C@]4(C)[C@H]3CC[C@]12C (stereo partly specified) | inactive
18 | Cc1cc(C)cc(C(=O)OC2CC3CCC(C2)N3C)c1 (stereo unspecified) | inactive
19 | CCCN1CCCC2Cc3nc(N)ncc3CC21 (stereo unspecified) | inactive
20 | COc1ccc2c3c1O[C@H]1[C@@H](O)C=C[C@H]4C(C2)NCCC341 (stereo partly specified) | inactive
21 | CCCCCC(O)C1C(=O)OC(C)C(O)\C=C/C=C\C=C/C=C\C=C(\C)C(O)C(O)C(O)CC(O)CC(O)CC(O)CC(O)CC1O (stereo unspecified) | inactive
22 | CCCCCc1cc(O)c2c(c1)OC(C)(C)C1CC=C(C)CC21 (stereo unspecified) | 12000 nM (active)

What follows are molecules tested on CP315 in the same assay as above. Conditions: P. falciparum in erythrocytes, SYBR Green DNA, 72 h; series mostly up to 28.7 µM.
Summary of the method: as §1

Row | Compound | Potency
23 | C[C@H](N)Cc1ccccc1 | inactive
24 | C[C@]12C=CC(=O)C=C1CC[C@@H]1C2CC[C@]2(C)OC(=O)CCC12 (stereo partly specified) | inactive
25 | OCC(O)[C@H]1O[C@@H]2O[C@H](C(Cl)(Cl)Cl)O[C@@H]2[C@H]1O (stereo partly specified) | inactive
26 | CC1(C)[C@@H](C=C(Cl)Cl)[C@@H]1C(=O)OCc1c(F)c(F)cc(F)c1F | inactive
27 | CC1(C)S[C@@H]2[C@H](N)C(=O)N2C1C(=O)O (stereo partly specified) | inactive
28 | C=C1Nc2ccccc2C(=O)N1c1ccccc1C | inactive
29 | CC1OC(O[C@H]2C[C@@H](O)[C@]3(CO)[C@@H]4C(CC[C@]3(O)C2)[C@@]2(O)CC[C@H](C3=CC(=O)OC3)[C@@]2(C)C[C@H]4O)C(O)C(O)C1O (stereo partly specified) | inactive
30 | O=[N+]([O-])OC1CO[C@H]2C(O[N+](=O)[O-])COC12 (stereo partly specified) | inactive
31 | CCOC(=O)/C=C(C)/C=C/CC(C)CCCC(C)C (stereo unspecified) | inactive
32 | [S]=[Sb][S][Sb]=[S] | inactive
33 | CN1C2CCC1C(C(=O)O)C(OC(=O)c1ccccc1)C2 (stereo unspecified) | inactive
34 | C[C@@H]1CC[C@H]2[C@@H](C)C(=O)O[C@@H]3OC4(C)CC[C@@H]1C32OO4 (stereo partly specified) | 23.9 nM (active)
35 | Cc1ccc2c(c1)[C@@H]1CN(C)CC[C@H]1N2 | inactive
36 | Nc1nc(O)c(-c2ccccc2)o1 | inactive
37 | C=CC[N+]1(C)CCC23c4c5ccc(O)c4O[C@H]2C(=O)CC[C@@]3(O)C1C5 (stereo partly specified) | inactive
38 | OC[C@@H](O)[C@H]1O[C@@H]2OC(C(Cl)(Cl)Cl)O[C@H]2[C@H]1O (stereo partly specified) | inactive
39 | CCCCCCC(=O)O[C@H]1CC[C@H]2[C@@H]3CCC4CC(=O)C=C(C)[C@]4(C)[C@H]3CC[C@]12C (stereo partly specified) | inactive
40 | Cc1cc(C)cc(C(=O)OC2CC3CCC(C2)N3C)c1 (stereo unspecified) | inactive
41 | CCCN1CCCC2Cc3nc(N)ncc3CC21 (stereo unspecified) | inactive
42 | COc1ccc2c3c1O[C@H]1[C@@H](O)C=C[C@H]4C(C2)NCCC341 (stereo partly specified) | inactive
43 | CCCCCC(O)C1C(=O)OC(C)C(O)\C=C/C=C\C=C/C=C\C=C(\C)C(O)C(O)C(O)CC(O)CC(O)CC(O)CC(O)CC1O (stereo unspecified) | inactive
44 | CCCCCc1cc(O)c2c(c1)OC(C)(C)C1CC=C(C)CC21 (stereo unspecified) | 4260 nM (active)

The molecules below were run on CP325 in the same assay as above. Conditions: P. falciparum in erythrocytes, SYBR Green DNA, 72 h; series mostly up to 28.7 µM.
Summary of the method: as §1

Row | Compound | Potency
45 | C[C@H](N)Cc1ccccc1 | inactive
46 | C[C@]12C=CC(=O)C=C1CC[C@@H]1C2CC[C@]2(C)OC(=O)CCC12 (stereo partly specified) | inactive
47 | OCC(O)[C@H]1O[C@@H]2O[C@H](C(Cl)(Cl)Cl)O[C@@H]2[C@H]1O (stereo partly specified) | inactive
48 | CC1(C)[C@@H](C=C(Cl)Cl)[C@@H]1C(=O)OCc1c(F)c(F)cc(F)c1F | inactive
49 | CC1(C)S[C@@H]2[C@H](N)C(=O)N2C1C(=O)O (stereo partly specified) | inactive
50 | C=C1Nc2ccccc2C(=O)N1c1ccccc1C | inactive
51 | CC1OC(O[C@H]2C[C@@H](O)[C@]3(CO)[C@@H]4C(CC[C@]3(O)C2)[C@@]2(O)CC[C@H](C3=CC(=O)OC3)[C@@]2(C)C[C@H]4O)C(O)C(O)C1O (stereo partly specified) | inactive
52 | O=[N+]([O-])OC1CO[C@H]2C(O[N+](=O)[O-])COC12 (stereo partly specified) | inactive
53 | CCOC(=O)/C=C(C)/C=C/CC(C)CCCC(C)C (stereo unspecified) | inactive
54 | [S]=[Sb][S][Sb]=[S] | inactive
55 | CN1C2CCC1C(C(=O)O)C(OC(=O)c1ccccc1)C2 (stereo unspecified) | inactive
56 | C[C@@H]1CC[C@H]2[C@@H](C)C(=O)O[C@@H]3OC4(C)CC[C@@H]1C32OO4 (stereo partly specified) | 15.1 nM (active)
57 | Cc1ccc2c(c1)[C@@H]1CN(C)CC[C@H]1N2 | inactive
58 | Nc1nc(O)c(-c2ccccc2)o1 | inactive
59 | C=CC[N+]1(C)CCC23c4c5ccc(O)c4O[C@H]2C(=O)CC[C@@]3(O)C1C5 (stereo partly specified) | inactive
60 | OC[C@@H](O)[C@H]1O[C@@H]2OC(C(Cl)(Cl)Cl)O[C@H]2[C@H]1O (stereo partly specified) | inactive
61 | CCCCCCC(=O)O[C@H]1CC[C@H]2[C@@H]3CCC4CC(=O)C=C(C)[C@]4(C)[C@H]3CC[C@]12C (stereo partly specified) | inactive
62 | Cc1cc(C)cc(C(=O)OC2CC3CCC(C2)N3C)c1 (stereo unspecified) | inactive
63 | CCCN1CCCC2Cc3nc(N)ncc3CC21 (stereo unspecified) | inactive
64 | COc1ccc2c3c1O[C@H]1[C@@H](O)C=C[C@H]4C(C2)NCCC341 (stereo partly specified) | inactive
65 | CCCCCC(O)C1C(=O)OC(C)C(O)\C=C/C=C\C=C/C=C\C=C(\C)C(O)C(O)C(O)CC(O)CC(O)CC(O)CC(O)CC1O (stereo unspecified) | inactive
66 | CCCCCc1cc(O)c2c(c1)OC(C)(C)C1CC=C(C)CC21 (stereo unspecified) | 6010 nM (active)
